# Results reported in ChEMBL document CHEMBL4649986, “Chemical probes and inhibitors of bromodomains outside the BET family” (Medchemcomm, 2016).
# Experiments:
# [1] = biological target: Bromodomain-containing protein 4 (Homo sapiens) (UniProt O60885); details: Compound concentration 10.0 uM, Protein concentration 2.0 uM
# [2] = biological target: T1, Transcription intermediary factor 1-alpha (Homo sapiens) (UniProt O15164); details: Compound concentration 10.0 uM, Protein concentration 2.0 uM
# T1 sequence (whole entry): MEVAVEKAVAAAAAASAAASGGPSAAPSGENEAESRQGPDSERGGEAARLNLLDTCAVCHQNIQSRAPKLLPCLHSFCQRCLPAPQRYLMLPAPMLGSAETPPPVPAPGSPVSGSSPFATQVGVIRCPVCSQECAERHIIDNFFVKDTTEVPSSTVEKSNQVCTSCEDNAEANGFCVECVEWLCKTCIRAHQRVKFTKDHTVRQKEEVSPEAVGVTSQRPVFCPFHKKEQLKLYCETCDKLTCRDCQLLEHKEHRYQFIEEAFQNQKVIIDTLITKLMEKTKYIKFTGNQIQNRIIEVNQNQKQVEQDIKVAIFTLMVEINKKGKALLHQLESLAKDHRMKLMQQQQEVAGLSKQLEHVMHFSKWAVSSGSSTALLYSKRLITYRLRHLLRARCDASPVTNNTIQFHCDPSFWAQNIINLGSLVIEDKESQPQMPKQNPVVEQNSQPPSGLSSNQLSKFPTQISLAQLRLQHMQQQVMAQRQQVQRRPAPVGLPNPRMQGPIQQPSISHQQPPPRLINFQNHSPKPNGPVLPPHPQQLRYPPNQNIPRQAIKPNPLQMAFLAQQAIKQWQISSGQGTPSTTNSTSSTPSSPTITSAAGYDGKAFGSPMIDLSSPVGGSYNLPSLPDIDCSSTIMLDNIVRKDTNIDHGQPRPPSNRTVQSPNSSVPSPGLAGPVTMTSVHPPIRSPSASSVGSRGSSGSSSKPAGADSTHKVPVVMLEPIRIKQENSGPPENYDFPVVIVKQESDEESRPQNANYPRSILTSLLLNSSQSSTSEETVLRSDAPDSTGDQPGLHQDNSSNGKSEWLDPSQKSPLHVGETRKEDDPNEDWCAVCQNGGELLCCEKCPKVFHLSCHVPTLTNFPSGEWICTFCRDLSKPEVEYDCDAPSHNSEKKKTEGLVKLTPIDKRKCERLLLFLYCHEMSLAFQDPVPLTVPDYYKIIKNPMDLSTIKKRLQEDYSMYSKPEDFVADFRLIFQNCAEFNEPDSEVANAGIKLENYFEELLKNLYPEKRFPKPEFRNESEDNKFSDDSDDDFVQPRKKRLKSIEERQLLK
smiles,measurement,setting,value
CCCS(=O)(=O)c1nc(NC2CC2)cc(-c2ccc3c(ccn3C3CC(C)(C)NC(C)(C)C3)c2)n1,ΔTm,[1],0.53 °C
same,ΔTm,[2],0.33 °C
